High-throughput results: PubChem, National Center for Advancing Translational Sciences (NCATS)
Only a selection was taken, and hits are over-represented in it overall.
Shiga inhibitor: A qHTS for Small Molecule Inhibitors of Shiga Toxin; inhibition, % at 38.7 µM; actives 9.2% (n = 290,000); Vero cells, Shiga toxin protein synthesis inhibition reporter; in the data active = inhibition mostly above about 28%, no sharp cut-off; inactive = mostly below about 43%; also: 0% is about no effect
Sm TGR inh: qHTS Assay for the Inhibitors of Schistosoma Mansoni Peroxiredoxins | Schistosoma mansoni thioredoxin glutathione reductase (TGR), Q962Y6 | purified TGR, DTNB reduction, TNB absorbance 405 nm | Potency, µM (doses to about 114 µM), for inactives: at the highest dose activity change, negative = inhibition, usual class: inhibitors | actives 3% (n = 360,000); also: potency is read from the fitted curve at half-maximal effect; % is scaled to controls: 0 for no effect and ±100 for the full control effect; nearly all actives have a fitted effect of over 60% in size
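Kinetic colorimetric format: TGR-catalysed, NADPH-driven DTNB reduction monitored via TNB absorbance. Enzyme dispensed at 20 nM; compound exposure 15 min at room temperature before reaction start.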
FBPA Giardia inh: qHTS Assay for Inhibitors of Fructose-1,6-bisphosphate Aldolase from Giardia Lamblia | A8B2U2 | Potency, µM (doses to about 59.6 µM), inactives show at the top dose activity, negative = inhibition, actives largely listed as inhibitors | purified Giardia FBPA | actives 0.71% (n = 290,000); also: potency is read from the fitted curve at half-maximal effect; % is scaled to controls: 0 for no effect and ±100 for the full control effect; nearly all actives have a fitted effect of over 55% in size
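Giardia FBPA (40 nM reagent) was preincubated 10 min at RT with compound (up to 57.5 uM final), then substrate plus GAPDH/TPI/NAD/arsenate coupling system with diaphorase/resazurin was added; resorufin fluorescence (525/598 nm) was read after 20 min.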
TbPYK inhibitor: qHTS of Trypanosoma Brucei Inhibitors; TbPYK enzyme, Kinase-Glo Plus ATP luminescence, 45 min; Potency, µM (top dose mostly 76.8 µM), without a hit: top-dose activity, negative = inhibition, usual class: inhibitors; actives 0.12% (n = 410,000); also: potency is read from the fitted curve at half-maximal effect; % is scaled to controls: 0 for no effect and ±100 for the full control effect; nearly all actives have a fitted effect of over 50% in size
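Activity of T. brucei pyruvate kinase was followed by Kinase-Glo Plus luminescence after the enzyme reacted 45 min at room temperature with 130 uM ADP (final) and substrate. Test compounds were added before ADP at multiple concentrations.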
LmPK inhibitor: qHTS Assay for Inhibitors of Leishmania Mexicana Pyruvate Kinase (LmPK). purified LmPK, Kinase-Glo ATP luminescence, 1 h. Potency, µM (titrated, usually from 57.5 µM), without a hit: at the highest dose activity change, negative = inhibition, hits mostly inhibitors. actives 0.37% (n = 290,000); also: potency is read from the fitted curve at half-maximal effect; % is scaled to controls: 0 for no effect and ±100 for the full control effect
Target sequence (Q27686 whole entry, looked up): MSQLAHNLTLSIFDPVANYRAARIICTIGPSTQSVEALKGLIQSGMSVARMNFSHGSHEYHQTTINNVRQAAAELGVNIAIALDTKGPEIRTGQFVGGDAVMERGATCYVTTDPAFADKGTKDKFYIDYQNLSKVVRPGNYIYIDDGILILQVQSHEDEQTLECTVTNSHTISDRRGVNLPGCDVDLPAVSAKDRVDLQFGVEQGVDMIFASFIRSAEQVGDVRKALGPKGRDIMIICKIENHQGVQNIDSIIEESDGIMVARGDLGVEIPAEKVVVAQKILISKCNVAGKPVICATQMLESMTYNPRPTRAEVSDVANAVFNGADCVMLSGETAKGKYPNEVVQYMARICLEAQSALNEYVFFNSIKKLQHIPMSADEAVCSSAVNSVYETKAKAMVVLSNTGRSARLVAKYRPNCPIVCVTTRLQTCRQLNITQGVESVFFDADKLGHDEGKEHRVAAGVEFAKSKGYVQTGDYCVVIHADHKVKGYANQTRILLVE
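Pyruvate kinase activity monitored as ATP production (luciferase luminescence). Conditions: 0.1 nM enzyme, 0.5 mM PEP, 0.1 mM ADP, 1 h, RT; normalized against uninhibited and no-enzyme wells.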
Cycloheximide cs: Cycloheximide Counterscreen for Small Molecule Inhibitors of Shiga Toxin; actives 12% (n = 300,000); cell reporter, cycloheximide protein synthesis inhibition counterscreen; AID 2314, 2010; max response, %; in the data active = max response mostly above about 13%, no sharp cut-off; inactive = mostly below about 14%; also: read at 38.3 µM for the half of the compounds with a filed dose; 0% is about no effect
* hit, by the source's call; i = inactive; ? = inconclusive; . = no result shown; + = active, no number; [ ] = dose if it differs, or a comment. Unless noted, calls follow the shape of the dose curve; as a rule, active = well fitted curve in the direction sought with a large enough effect; inconclusive = small, poorly fitted or top-dose-only effect, or another doubt; inactive = no such curve, though single readings can be large; an effect the other way counts as inactive or inconclusive.

SMILES	Shiga inhibitor	Sm TGR inh	FBPA Giardia inh	TbPYK inhibitor	LmPK inhibitor	Cycloheximide cs
Cc1ccc(CSc2nnc(SCC(=O)N/N=C/c3ccccc3OCC(=O)O)s2)cc1	44*	-17%	5%	1%	5%	21*
O[C@@H]1CO[C@H]2C1OC[C@@H]2O (stereo partly drawn)	-4	.	2%	.	.	-6
CN1CCN(C(c2ccc(Br)cc2)c2cc(Cl)c3cccnc3c2O)CC1 (stereo not drawn)	3	0.63µM*	10%	44%	-11%	-8
O=C(COC(=O)c1cc(Cl)ccc1O)NNC(=O)c1ccccc1F	.	.	.	-6%	.	.
CCN(CC)c1cc(C)c2cc(NC(=O)/C=C/c3cc(OC)c(OC)c(OC)c3)ccc2n1	.	-15%	.	1%	.	.
COc1ccc(NC(=O)Cn2ncc(Cl)c(Cl)c2=O)cc1S(=O)(=O)N1CCOCC1	20	10µM*	-3%	-13%	0%	19*
CCc1ccc(C(=O)NC2CCCCC2)s1	67*	0%	-14%	0%	-1%	53*
COc1ccc2c(/C=N/Nc3ccc(C(=O)O)cc3)c[nH]c2c1	133*	-19%	-6%	-8%	3%	47*
CC[C@H](C)[C@H](NC(=O)[C@H](CCCNC(=N)N)NC(=O)[C@@H](NC(=O)[C@H](CCCNC(=N)N)NC(=O)[C@H](CCCCN)NC(=O)[C@H](CCCNC(=N)N)NC(=O)[C@@H](NC(=O)[C@H](CC(N)=O)NC(=O)[C@@H](N)CS)[C@@H](C)O)[C@@H](C)CC)C(=O)N[C@@H](CCC(N)=O)C(=O)N[C@@H](CCCNC(=N)N)C(=O)NCC(=O)N1CCC[C@H]1C(=O)NCC(=O)N[C@@H](CCCNC(=N)N)C(=O)N[C@@H](C)C(=O)N[C@@H](Cc1ccccc1)C(=O)N[C@H](C(=O)N[C@H](C(=O)N[C@H](C(=O)NCC(=O)N[C@@H](CCCCN)C(=O)O)[C@@H](C)CC)[C@@H](C)O)C(C)C	-1	.	-9%	.	.	9
CCc1cccc(CC)c1NC(=O)C(Cc1ccccc1)NS(=O)(=O)c1cccc2nsnc12 (stereo not drawn)	.	2%	.	0%	.	.
CC(C)[C@@H](CC(=O)N[C@@H]1CCNC[C@H]1C(=O)N[C@H](CC(=O)N[C@@H](CCC(=O)O)CC(=O)O)Cc1ccccc1)NC(=O)C[C@H](Cc1c[nH]c2ccccc12)NC(=O)[C@@H]1CNCC[C@H]1N	.	.	8%	.	.	.
Cc1cc(C(=O)COc2ccccc2Cl)c(C)n1-c1ccc2c(c1)OCO2	93*	-11%	-12%	0%	-6%	53*
COCCN(C(=O)c1csnn1)C(C(=O)NC1CCCCC1)c1ccccc1 (stereo not drawn)	-3	-6%	3%	-5%	6%	-3
CCN(CC)C(=O)c1sc2c(c1C)c(=O)n(CCc1ccccc1)c(=O)n2Cc1ccc(F)cc1Cl	.	6%	.	-1%	.	.
Brc1ccccc1-n1nnc(-c2nccs2)n1	77*	-17%	5%	-3%	-24%	49*
CC1(OC(=O)c2cccs2)C(=O)C=C2C=C3CCCN3C=C2C1=O (stereo not drawn)	-1	35µM*	?	-10%	-6%[11.5 µM]	-6
O=C(Nc1ccccc1F)N1CCc2ccccc2C1	84*	-1%	-2%	10%	0%	57*
COc1ccc(-n2nc(C(=O)O)c3csc(N)c3c2=O)cc1	-4	.	.	.	.	-8
O=C(Nc1cccnc1)c1ccc(Cl)c(Cl)c1	.	4%	5%	-6%	-5%	24*
CCCC[C@]12Cc3cc(C#N)ccc3C(O1)c1c(c3cc(F)ccc3oc1=O)O2	i	-33%[22.9 µM]	-23%[12.9 µM]	.	-5%[11.5 µM]	2
O=C(/C=C/c1cccnc1)c1ccc(O)cc1	8	45µM*	0%	-5%	-13%	13*
CC(C)CCNC(=O)c1ccc(Cl)c(NC(=O)c2ccccc2F)c1	-1	-6%	14%	.	6%	-1
O=C(Oc1ccc(Cl)cc1)N1CCCCC1	49*	-3%	4%	4%	-4%	35*
O=C(CSc1ccccc1)N1CCN(c2ccccc2)CC1	85*	-7%	-2%	-2%	-1%	17
Cc1ccc(NC(=O)c2ccc(F)c(S(=O)(=O)NCCc3ccccc3)c2)cc1F	.	1%	.	2%	.	.
CC1(C)Oc2ccc(C(=O)Nc3ccccc3)cc2N(CC#N)C1=O	38*	-12%	-7%	3%	0%	18*
